# Results filed as inconclusive are left out. The source made the active and inactive calls. Calls come from the whole dose curve; as a rule, active = well fitted inhibition curve with a large enough effect; inconclusive = small, poorly fitted or top-dose-only effect; inactive = flat fitted curve, though single readings scatter.
# Experiments:
# [1] = Drug repurposing screens with cells derived from glioblastoma tumor samples (AID 1345199); conditions: GBM patient neurospheres viability, ATP luminescence, 48 h; note: nearly all actives have a fitted effect of over 40% in size
# In short: (§1)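 Primary testing used CD133+ neurospheres from four GBM patients, seven concentrations, 48 h exposure and ATP-based viability; confirmation added three slower-growing patient lines.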
# astro = control astrocytes; experiment: as above; conditions: viability, ATP luminescence, 48 h; series mostly up to 45.9 µM
# In short: as §1
# [2] = at 45.9 µM (top of the series), tumour line B
# [3] = at 45.9 µM (top of the series), tumour line D
# [4] = at 46.1 µM (top of the series), tumour line C
# [5] = at 46 µM (top of the series), tumour line A
# % is set by controls: 0 for no effect and ±100 for the full control effect; potency is the fitted concentration of half-maximal effect.
SMILES,"activity, negative = cell killing [1, 2]","activity, negative = cell killing [1, 3]",Potency ([1]; tumour line A),Potency (astro),"activity, negative = cell killing [1, 4]",Potency ([1]; tumour line D),"activity, negative = cell killing [1, 5]"
NC(N)=NCC1COc2ccccc2O1 (stereo not drawn),-11.5% (inactive),-28.1% (inactive),35.5 µM (active),inactive,,,
CO[C@H]1C[C@H](O[C@@H]2/C(C)=C/C[C@@H]3C[C@@H](C[C@]4(CC[C@H](C)[C@@H](C5CCCCC5)O4)O3)OC(=O)[C@@H]3C=C(C)/C(=N/O)[C@H]4OC/C(=C\C=C\[C@@H]2C)[C@]43O)O[C@@H](C)[C@@H]1O,,,10 µM (active),inactive,-8.72% (inactive),20 µM (active),
CC(O)[C@H]1CC[C@H]2[C@@H]3CC[C@@H]4C[C@@H](O)CC[C@]4(C)[C@H]3CC[C@]12C (stereo partly drawn),-13.1% (inactive),-23.2% (inactive),,inactive,18.8% (inactive),,
Cc1ncc(COP(=O)(O)O)c(CN)c1O,-10.4% (inactive),-17.3% (inactive),,inactive,-23.4% (inactive),,
CCC(Cc1c(I)cc(I)c(O)c1I)C(=O)O (stereo not drawn),-7.21% (inactive),-2.81% (inactive),,inactive,,,-17.6% (inactive)
CC(C)(C)NCC(O)c1ccc(O)c(CO)n1 (stereo not drawn),-4.38% (inactive),7.95% (inactive),,inactive,-15% (inactive),,
CC(C)CN(C[C@@H](OP(=O)(O)O)[C@H](Cc1ccccc1)NC(=O)O[C@H]1CCOC1)S(=O)(=O)c1ccc(N)cc1,-7.11% (inactive),-11.4% (inactive),,inactive,-18.7% (inactive),,
O=C(O)c1ccc(OCCn2ccnc2)cc1,-11.4% (inactive),-25.4% (inactive),,inactive,-11.9% (inactive),,
Cc1cc2nc3c(=O)[nH]c(=O)nc-3n(C[C@H](O)[C@H](O)[C@H](O)COP(=O)(O)OP(=O)(O)OC[C@H]3O[C@@H](n4cnc5c(N)ncnc54)[C@H](O)[C@@H]3O)c2cc1C,-13.1% (inactive),-9.51% (inactive),,inactive,,,-9.49% (inactive)
O=C(O)C1=C(CSc2nnnn2CS(=O)(=O)O)CS[C@@H]2[C@H](NC(=O)[C@H](O)c3ccccc3)C(=O)N12,-15.2% (inactive),-23.3% (inactive),,inactive,-17.1% (inactive),,
CC(=O)N[C@@H]([C@@H](O)[C@H](O)[C@H](O)CO)[C@@H](O)CC(=O)C(=O)O,-12% (inactive),-21.2% (inactive),,inactive,-14.1% (inactive),,
CC(C)=CCC/C(C)=C/C=C/C(C)=C/C=C/C(C)=C/C=C/C=C(C)/C=C/C=C(C)/C=C/C=C(\C)CCC=C(C)C,-10.4% (inactive),-12.4% (inactive),,inactive,14.8% (inactive),,
Nc1ncnc2c1ncn2CCOCP(=O)(O)O,2.17% (inactive),-1.17% (inactive),,inactive,-21.5% (inactive),,
CCCCCCCCCCCCCCCCCCOCC(COP(=O)([O-])OCC[N+](C)(C)C)OC (stereo not drawn),,-24.7% (inactive),35.5 µM (active),inactive,-1.43% (inactive),,
O=P(O)(O)OP(=O)(O)OP(=O)(O)O,-10.9% (inactive),-30.2% (inactive),,inactive,-5.26% (inactive),,
CCN(CC)CCOc1ccccc1OC,5.43% (inactive),-13.8% (inactive),,inactive,-28.2% (inactive),,
CCCCC/C=C\C/C=C\C/C=C\CCCCC(=O)O,-11.2% (inactive),2.8% (inactive),,inactive,1.83% (inactive),,
CC(C)Cc1ccc([C@@H](C)C(=O)NS(C)(=O)=O)cc1,-10.5% (inactive),-14.1% (inactive),,inactive,-23.4% (inactive),,
O=C(CCCN1CCC(C(=O)c2ccc(F)cc2)CC1)c1ccc(F)cc1,-22% (inactive),,8.91 µM (active),inactive,-4.95% (inactive),,
CNCC(=O)N[C@@H](CCCN=C(N)N)C(=O)N[C@H](C(=O)N[C@@H](Cc1ccc(O)cc1)C(=O)N[C@H](C(=O)N[C@@H](Cc1cnc[nH]1)C(=O)N1CCC[C@H]1C(=O)N[C@@H](C)C(=O)O)C(C)C)C(C)C,-7.12% (inactive),-7.19% (inactive),,inactive,-6.49% (inactive),,
O=C1c2ccccc2C(=O)C1c1ccc(Cl)cc1,-10.4% (inactive),-11.7% (inactive),,inactive,-10.5% (inactive),,
C[C@H](NCCc1ccc(O)cc1)[C@H](O)c1ccc(O)cc1,-2.5% (inactive),-20.4% (inactive),,inactive,-12.8% (inactive),,

# From PubChem BioAssay (NCATS)
